# Laboratory results as given in ChEMBL document CHEMBL3988442, “University of Dundee, Small-Polar-MMV Screening Library” (2021).
# Results with a measured potency or affinity are listed apart.
# Biological target: Protein translocase subunit SecA (Escherichia coli (strain K12)) (UniProt P10408)
# Assay: Assay to Identify E. coli SecA ATPase Inhibitors
# Assay type: functional
# Design: scale not given: direction of the effect not stated beside the values
# Conditions: 30 µM
# Sequence of Protein translocase subunit SecA (Escherichia coli (strain K12)) (P10408 whole entry): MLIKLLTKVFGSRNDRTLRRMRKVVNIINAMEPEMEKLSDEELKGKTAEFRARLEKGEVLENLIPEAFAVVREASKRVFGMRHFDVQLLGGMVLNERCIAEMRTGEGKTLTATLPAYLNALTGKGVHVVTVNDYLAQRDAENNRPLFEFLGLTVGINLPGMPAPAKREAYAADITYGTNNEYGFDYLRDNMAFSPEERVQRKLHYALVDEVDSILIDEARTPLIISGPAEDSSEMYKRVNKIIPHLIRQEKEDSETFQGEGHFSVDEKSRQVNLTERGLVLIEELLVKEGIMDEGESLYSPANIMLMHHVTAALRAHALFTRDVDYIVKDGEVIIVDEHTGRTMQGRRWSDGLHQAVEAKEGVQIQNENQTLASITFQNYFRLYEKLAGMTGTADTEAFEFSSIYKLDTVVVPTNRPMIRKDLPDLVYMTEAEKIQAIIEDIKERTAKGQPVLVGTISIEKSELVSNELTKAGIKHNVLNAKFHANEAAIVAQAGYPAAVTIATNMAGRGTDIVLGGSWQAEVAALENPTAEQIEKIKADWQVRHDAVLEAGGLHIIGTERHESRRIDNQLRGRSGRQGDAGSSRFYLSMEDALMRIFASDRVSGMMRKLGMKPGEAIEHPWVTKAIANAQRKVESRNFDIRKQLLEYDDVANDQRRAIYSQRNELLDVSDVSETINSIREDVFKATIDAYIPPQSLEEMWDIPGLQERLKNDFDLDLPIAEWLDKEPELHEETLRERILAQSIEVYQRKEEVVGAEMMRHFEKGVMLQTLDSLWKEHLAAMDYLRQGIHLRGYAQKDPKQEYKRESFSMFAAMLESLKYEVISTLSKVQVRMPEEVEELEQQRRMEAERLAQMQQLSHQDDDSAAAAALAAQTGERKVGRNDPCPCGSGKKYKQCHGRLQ
row,Compound,Percent Effect
1,Cc1cnn(CC2CCCN2CC(=O)Nc2cc(C(C)(C)C)no2)c1 (stereo not given),-3.74%
2,O=C(NCCCNc1ccccc1)c1scnc1Cl,-4.57%
3,Cc1noc(Cl)c1CCC(=O)N1CCc2sccc2C1,-5.38%
4,COCC1CC2(CCN(Cc3ccc(OC)cc3)CC2)CN1C(C)C (stereo not given),-6.15%
5,CCCN1CCCn2nc(CNS(=O)(=O)c3cccc(C#N)c3)cc2C1,-7.29%
6,CC(C)c1cc(N2CCN(c3ccc(O)cc3)CC2)n2nccc2n1,-0.0494%
7,CC(Cn1cccn1)NC(=O)Cc1cccs1 (stereo not given),-0.712%
8,CCCC(=O)N1CCC2(CC1)CC(NC(C)=O)c1ccccc1O2 (stereo not given),0.455%
9,Cc1cnn(CC2CN(CC(=O)N(C)Cc3cccs3)CCO2)c1 (stereo not given),-1.07%
10,CCN1CCN(C(=O)NCCOc2ccc3c(c2)OCO3)CC1,-3.49%
11,COc1ccc(C(=O)NCCCn2ccnc2)c(OC)n1,-2.17%
12,CN1CCCn2c(nc(CNC(=O)c3ccsc3)cc2=O)C1,-0.659%
13,Clc1ccccc1-c1nc(CNC2CCc3ncnn3C2)cs1 (stereo not given),-0.994%
14,CCS(=O)(=O)c1ncc(CN(C)Cc2ccccn2)n1CCOC,-6.13%
15,COc1ncccc1CNC(=O)c1cccc(C)n1,-0.149%
16,Cn1nc2c(cc1=O)CN(Cc1nc(C(C)(C)C)no1)CC2,-2.61%
17,O=C(O)c1cc(S(=O)(=O)N2CCOc3ccccc32)ccc1F,-6.51%
18,COc1ccc(CNC(=O)N2CCC(Cc3cnn(C)c3)C2)cc1C (stereo not given),-1.91%
19,O=C(c1ccccn1)N1Cc2nccn2CC(CN2CCOCC2)C1 (stereo not given),-4.41%
20,CCOC1COC2(CCN(S(=O)(=O)c3cccc(F)c3)CC2)C1 (stereo not given),-2.48%

row,Compound,Percent Effect
1,Cc1ccc(CN2CCCn3c(nc(CN4CCCC4)cc3=O)C2)s1,-4.72%
2,COc1ccc(F)cc1C(=O)N(C)Cc1cc(C)on1,-0.183%
3,CCc1nc(C)ncc1C(=O)N1CCCC(n2nc(C)nc2C)C1 (stereo not given),-0.229%
4,CCC(O)CN1CCN(C(=O)c2sccc2OC)CC1 (stereo not given),0.313%
5,CN(Cc1noc(C2CC2)n1)C1CCN(Cc2ccncc2)C1 (stereo not given),-0.687%
6,CCCC(C)C(=O)N1CCC(n2cccc2C(=O)OC)CC1 (stereo not given),-6.33%
7,CC(=O)N1N=C(c2ccccc2)OC1C(=O)NCCc1cccc(Cl)c1 (stereo not given),4.91%
8,Cc1occc1C(=O)N1CC[C@@H](N2CCOCC2)[C@@H]1Cc1ccccc1,-6.37%
9,CO[C@@H]1CCN(C(=O)c2ccccn2)[C@H]1Cc1ccccc1,-0.453%
10,Cc1cc(CN(C)C(=O)c2ccnc(N(C)C)c2)no1,-2.33%
11,CCn1ccnc1CN1CCN(CC(O)c2ccccc2)CC1 (stereo not given),-1.54%
12,Cc1nn(C)c(N(C)C)c1CNCCCN(C)S(C)(=O)=O,-1.22%
13,O=C1CC(c2ccco2)c2sc(C(=O)O)c(-c3ccccc3)c2N1 (stereo not given),-3.7%
14,Cc1cccc(CN2C(=O)CCC23CCN(Cc2cccn2C)CC3)n1,-2.82%
15,Nc1nc2nc(C3CCCN(C(=O)c4cscn4)C3)ccc2s1 (stereo not given),0.0997%
16,CCc1ccc(O)c(C(=O)NC2CCN(C(=O)OC)CC2)c1,0.0182%
17,CS(=O)(=O)N1CCC[C@]2(C[C@@H](Oc3ncccc3F)CO2)C1,-5.48%
18,Fc1cccc(-c2nc(CN3CCn4c(nnc4C4CC4)C3)co2)c1,2.37%
19,CC(c1nc(C2CC2)no1)N1CCN(Cc2ccsc2)CC1 (stereo not given),-4.58%
20,Cc1cc(CN(C)C(=O)c2ccc(C(F)(F)F)nc2)no1,-1.51%
